The campaign covered roughly 360,000 compounds. About 16,000 (4.4%) were called active. A call without a number means that no potency is given here. About 9% were inconclusive and are not listed. The call rests on the fitted dose curve; in most records, active means well fitted inhibition curve with a large enough effect; inconclusive means small, poorly fitted or top-dose-only effect; inactive means no such curve, though single readings can be large or run the other way. Many of the other results were omitted from the sample, so actives are more common in it than they were.
biological target: Bromodomain adjacent to zinc finger domain protein 2B (Homo sapiens) (UniProt Q9UIF8); assay: qHTS Assay for Inhibitors of BAZ2B; details: AlphaScreen BAZ2B-H3K14Ac peptide displacement; series mostly up to 114 µM; further: nearly all actives have a fitted effect of over 60% in size
Sequence (Q9UIF8 whole entry, looked up, the tested form may be a part): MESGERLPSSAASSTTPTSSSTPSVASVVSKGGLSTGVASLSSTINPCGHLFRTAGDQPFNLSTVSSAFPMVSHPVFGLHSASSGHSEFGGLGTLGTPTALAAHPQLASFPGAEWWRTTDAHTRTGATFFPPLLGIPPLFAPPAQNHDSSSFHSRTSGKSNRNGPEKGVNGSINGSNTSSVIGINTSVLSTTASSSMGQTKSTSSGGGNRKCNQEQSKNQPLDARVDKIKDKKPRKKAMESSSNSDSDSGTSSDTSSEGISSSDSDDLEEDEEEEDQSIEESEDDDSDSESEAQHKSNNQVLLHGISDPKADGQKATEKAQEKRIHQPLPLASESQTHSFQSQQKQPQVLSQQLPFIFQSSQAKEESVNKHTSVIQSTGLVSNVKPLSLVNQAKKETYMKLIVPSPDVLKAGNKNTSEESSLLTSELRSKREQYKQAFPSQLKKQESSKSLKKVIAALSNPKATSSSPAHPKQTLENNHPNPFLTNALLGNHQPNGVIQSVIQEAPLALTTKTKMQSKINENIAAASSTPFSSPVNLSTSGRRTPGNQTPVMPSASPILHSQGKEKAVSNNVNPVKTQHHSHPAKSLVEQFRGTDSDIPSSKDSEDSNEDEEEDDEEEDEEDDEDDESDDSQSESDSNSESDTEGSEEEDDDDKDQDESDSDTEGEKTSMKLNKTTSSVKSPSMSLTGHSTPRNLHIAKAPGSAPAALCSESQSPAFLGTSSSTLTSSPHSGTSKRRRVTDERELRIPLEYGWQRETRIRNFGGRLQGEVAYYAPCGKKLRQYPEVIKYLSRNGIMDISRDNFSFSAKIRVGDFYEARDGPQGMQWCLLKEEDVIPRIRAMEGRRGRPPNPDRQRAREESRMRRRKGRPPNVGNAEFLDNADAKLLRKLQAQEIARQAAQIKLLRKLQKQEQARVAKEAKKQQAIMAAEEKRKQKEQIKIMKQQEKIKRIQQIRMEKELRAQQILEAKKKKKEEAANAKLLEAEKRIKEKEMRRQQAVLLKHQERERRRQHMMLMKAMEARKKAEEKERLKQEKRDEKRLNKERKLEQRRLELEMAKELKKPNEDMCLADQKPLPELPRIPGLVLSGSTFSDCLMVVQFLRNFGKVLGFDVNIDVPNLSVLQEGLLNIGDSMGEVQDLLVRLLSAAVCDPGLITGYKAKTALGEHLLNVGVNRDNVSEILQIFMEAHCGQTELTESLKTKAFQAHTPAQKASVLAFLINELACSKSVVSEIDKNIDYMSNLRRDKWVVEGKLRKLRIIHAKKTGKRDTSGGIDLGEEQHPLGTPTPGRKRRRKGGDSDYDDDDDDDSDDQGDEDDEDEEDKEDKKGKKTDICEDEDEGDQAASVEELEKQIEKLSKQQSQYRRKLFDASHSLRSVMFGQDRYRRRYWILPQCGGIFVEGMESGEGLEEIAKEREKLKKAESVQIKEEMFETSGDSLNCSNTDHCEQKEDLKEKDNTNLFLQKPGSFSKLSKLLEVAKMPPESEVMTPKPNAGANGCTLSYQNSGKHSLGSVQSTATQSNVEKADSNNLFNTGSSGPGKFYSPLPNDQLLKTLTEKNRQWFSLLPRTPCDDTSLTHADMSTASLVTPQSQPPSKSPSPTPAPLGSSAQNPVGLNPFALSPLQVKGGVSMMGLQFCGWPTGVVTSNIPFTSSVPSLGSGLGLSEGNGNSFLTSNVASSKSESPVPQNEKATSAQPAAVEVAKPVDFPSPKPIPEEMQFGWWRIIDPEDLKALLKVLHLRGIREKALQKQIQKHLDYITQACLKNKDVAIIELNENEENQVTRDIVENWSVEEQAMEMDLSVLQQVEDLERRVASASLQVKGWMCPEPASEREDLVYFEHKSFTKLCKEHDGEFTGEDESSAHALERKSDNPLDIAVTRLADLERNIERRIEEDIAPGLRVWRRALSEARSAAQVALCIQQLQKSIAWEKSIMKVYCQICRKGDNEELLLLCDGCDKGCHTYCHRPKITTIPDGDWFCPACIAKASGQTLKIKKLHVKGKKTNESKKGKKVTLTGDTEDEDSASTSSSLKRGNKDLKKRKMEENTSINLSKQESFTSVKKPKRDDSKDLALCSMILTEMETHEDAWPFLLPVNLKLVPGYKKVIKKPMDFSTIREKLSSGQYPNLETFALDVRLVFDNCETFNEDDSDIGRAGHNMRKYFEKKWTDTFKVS
How it was run: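 In this displacement format the biotinylated H3(5-23) peptide acetylated at Lys14 serves as ligand at 50 nM, with BAZ2B at 50 nM in PBS pH 7.4 containing 0.01% Tween-20. Donor and acceptor beads are 10 ug/mL final.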
Potency means the concentration at half of the fitted maximal effect.

Row | Structure (SMILES) | Potency
1 | CCOc1ccccc1N(CC)C(=O)c1cc2ccc3cccnc3c2[nH]1 | inactive
2 | Cc1c(CCC(=O)O)c(=O)oc2c(C)c(OCc3ccccc3Cl)ccc12 | 70.8 µM (active)
3 | O=C(NCCCO)C(=O)Nc1c2c(nn1-c1ccc(F)cc1)CSC2 | inactive
4 | O=C(CCn1c(=O)c2ccccc2n(Cc2ccc(Cl)cc2)c1=O)NCc1ccc2c(c1)OCO2 | inactive
5 | O=C(Nc1ccccc1Cl)N1CCC(CN2CCCC2)CC1 | inactive
6 | CCOC(=O)c1cc2cc3ccccc3cc2oc1=O | inactive
7 | O=S(=O)(c1ccc(NC(=S)NN=C(C2CC2)C2CC2)cc1)N1CCOCC1 | inactive
8 | COC(=O)c1ccccc1NC(=O)C(Cc1ccccc1)N1Cc2ccccc2C1=O (stereo unspecified) | inactive
9 | Cc1cc2c(cc1C)N(C(=O)CN1C(=O)c3ccccc3C1=O)C(C)(C)c1ssc(=S)c1-2 | 8.91 µM (active)
10 | COc1ccc2c(c1OC)C(=O)c1ccccc1C2=O | inactive
11 | COc1ccc(OCCn2ccnc2C)cc1 | 56.2 µM (active)
12 | COc1ccc(NC(=O)c2sc3nc(-c4cc5cccc(OC)c5oc4=O)[nH]c(=O)c3c2C)cc1 | inactive
13 | COc1ccc(CCNS(=O)(=O)c2cc(-c3cc(C)no3)ccc2C)cc1OC | inactive
14 | Cc1ccc2oc3c(c(=O)c2c1)C(c1ccc(O)cc1)N(Cc1ccc2c(c1)OCO2)C3=O (stereo unspecified) | inactive
15 | CCCn1c(NC(=O)C23CC4CC(CC(O)(C4)C2)C3)nc2ccccc21 | inactive
16 | CCc1nnc(NS(=O)(=O)c2ccc(NS(=O)(=O)c3ccccc3)cc2)s1 | inactive
17 | Cc1cccc(NC(=O)CSc2nc(-c3ccco3)cc(C(F)(F)F)n2)c1C | inactive
18 | COc1ccccc1N1CCN(C(=O)C2CCN(S(=O)(=O)c3c(C)noc3/C=C/c3ccc(C)cc3)CC2)CC1 | inactive
19 | CCCCC(=O)OC1=CN(Cc2ccccc2)S(=O)(=O)c2ccccc21 | inactive
20 | CCN(CC)CCN(C(=O)c1ccc(S(=O)(=O)N2CCOCC2)cc1)c1nc2cc3c(cc2s1)OCCO3 | inactive
21 | COc1cc(OC)c(C(=O)Nc2ccc(N(C)C)cc2)cc1OC | 50.1 µM (active)

Row | Structure (SMILES) | Potency
22 | CC(C)CC(=O)N1CCN(Cc2ccccc2Br)CC1 | 50.1 µM (active)
23 | CC1=C(C(=O)N2CCN(c3cccc(C(F)(F)F)c3)CC2)C2(CCCCC2)OC1=O | inactive
24 | COc1cc(/C=N/NC(=O)c2ccoc2C)ccc1OCCN1CCCCC1 | inactive
25 | Cc1ccc2oc(=O)c3cnn(CC(=O)N4CCN(c5cccc(Cl)c5)CC4)c3c2c1 | inactive
26 | CCOC(=O)c1[nH]c2c(c1-c1ccccc1)C(=O)CC(c1ccc(Cl)cc1)C2 (stereo unspecified) | inactive
27 | COc1cnc(-c2ccccn2)nc1Oc1ccc(C(C)(C)C)cc1 | 22.4 µM (active)
28 | COc1ccc(OC)c(CNC(=O)c2c3c(nc4ccccc24)C(=O)N(C2CCCCC2)C3)c1 | inactive
29 | CC[C@@H](C)[C@@H](C(=O)N1CCN(C(=O)OC(C)(C)C)CC1)n1cc(CCC(=O)O)nn1 | inactive
30 | CC(=O)c1cc(-c2ccccc2)[nH]c1N1CCCC1 | inactive
31 | COc1ccc2oc(=O)cc(CN3CCOCC3)c2c1 | inactive
32 | FC(F)(F)c1cc(Nc2nc3ccccc3c3nncn23)ccc1Cl | inactive
33 | Cc1ccc(C)c(N2CCN(c3ccc4cc(S(=O)(=O)N5CCC(C)CC5)ccc4n3)CC2)c1 | inactive
34 | CCc1ccc(CNC(=O)C2CCN(c3nn4cc(-c5ccc(F)cc5)nc4s3)CC2)cc1 | inactive
35 | CCN(CC)c1ccc(/C=N/NC(=O)c2cnccn2)c(O)c1 | inactive
36 | Cc1cccc(C(=O)Nc2ccccc2N2CCN(c3ccc(F)cc3)CC2)c1 | inactive
37 | COc1cccc(N2C(=O)C3CCCN3C2c2ccc(F)cc2)c1 (stereo unspecified) | inactive
38 | NNc1nc2c(Cl)cccc2s1 | 44.7 µM (active)
39 | COc1ccc(CCNC(=S)N2CCN(S(=O)(=O)c3ccc(Cl)cc3)CC2)cc1 | inactive
40 | CCC(=O)Nc1cccc(C(=O)OCc2cc(=O)n3nc(CC)sc3n2)c1 | inactive
41 | COc1ccccc1C(=O)OCc1cc(=O)n2nc(-c3cccs3)sc2n1 | inactive
42 | CCOc1ccccc1C(=O)NC1(C(F)(F)F)NC(=O)N(CCc2ccc(OC)c(OC)c2)C1=O (stereo unspecified) | inactive

Row | Structure (SMILES) | Potency
43 | CCc1ccc(C2C(C(=O)Nc3ccccc3)=C(C)Nc3c(C(=O)Nc4ccc(C)cc4)cnn32)cc1 (stereo unspecified) | inactive
44 | CC(=O)c1c(C)n(-c2ccc(C)cc2)c2ccc(O)cc12 | inactive
45 | O=C(Nc1ccc(-n2ccnc2P(=O)(O)c2ccccc2)cc1)c1ccccc1Br | 44.7 µM (active)
46 | CCN(CCCNC(=O)Cn1ncc2c3ccccc3n(C)c2c1=O)Cc1ccccc1 | inactive
47 | Oc1cc2c(cc1O)CN(C(=S)NCCc1ccc(Cl)cc1)CCC2 | 44.7 µM (active)
48 | O=C(NC1CCCCC1)c1ccc2c(c1)N(Cc1ccc(Cl)cc1)C(=O)c1ccccc1S2=O (stereo unspecified) | inactive
49 | COc1ccc(/C=C/C2=CC(C)(C)NC(=S)N2)c(OC)c1 | 39.8 µM (active)
50 | COc1ccc(CNc2nc(-c3ccc(Cl)cc3)nn2C(=O)c2ccccc2)cc1 | inactive
51 | O=C1N/C(=C/c2cccn2-c2ccccc2)C(=O)N1c1cccc(Cl)c1 | inactive
52 | O=C1CC(c2ccccc2)=NN1c1ccc([N+](=O)[O-])cc1 | 25.1 µM (active)
53 | CCOc1cccc(NC(=O)CSc2ncc(-c3ccc(Cl)cc3)[nH]2)c1 | inactive
54 | CN(C)C(=O)c1nc2ccc(Cl)cn2c1CN1CCN(c2ncccn2)CC1 | inactive
55 | C#CCOCCOCCOCCNc1nc(N2CCN(C(=O)C(Cc3ccc(O)cc3)n3cc(C(N)CC(C)C)nn3)CC2)nc(N2CCN(C(=O)C(Cc3ccc(O)cc3)n3cc(C(N)C(C)CC)nn3)CC2)n1 (stereo unspecified) | 56.2 µM (active)
56 | COc1ccccc1CNc1ccc(-c2nc(-c3ccccc3C)no2)cc1[N+](=O)[O-] | inactive
57 | COc1ccccc1CNC(=O)c1ccc(CS(=O)c2ccccc2Cl)o1 (stereo unspecified) | inactive
58 | COc1ccc(-c2nn(-c3ccccc3)cc2CN2CCCO2)c(F)c1 | inactive
59 | COCCNC(=O)c1ccc2c(c1)N=C(C)c1cc(C)ccc1S2 | inactive
60 | CCN(CC)c1ccc(NC(=O)CN2C(=O)c3cccnc3Oc3ccc(Cl)cc32)c(C)c1 | inactive
61 | Cc1ccc(Nc2ccc3cc(S(=O)(=O)N4CCCCC4)ccc3n2)cc1F | inactive

From PubChem BioAssay AID504333 (National Center for Advancing Translational Sciences (NCATS), 2011)
